Experimental data: PubChem BioAssay (EPA / NIEHS)
Records with an inconclusive call do not appear. Activity calls are given as the source filed them. Rule for the calls: active = hit-call score of the fitted dose curve at least 0.9, where 1 is the maximum; inconclusive = response in the unintended direction; inactive = score below 0.9.

Experiment: Tanguay_ZF_120hpf_BRAI_legacy: (Legacy) Oregon State University Tanguay Lab 120 Hour Post-fertilization zebrafish Assay for Brain Malformation (AID 2283641)
Procedure: Tanguay_ZF_120hpf_legacy is a whole embryo, multiplexed endpoint assay using zebrafish larvae exposed for 120 hours post fertilization on a 96-well plate.Tanguay_ZF_120hpf_BRAI_legacy is one of one assay component(s) measured or calculated from the Tanguay_ZF_120hpf_legacy assay. It is designed to make measurements of zebrafish development as detected with brightfield microscopy of developing zebrafish embryos.Data from the assay component Tanguay_ZF_120hpf_BRAI_legacy was analyzed into 1 assay endpoints. This assay endpoint, Tanguay_ZF_120hpf_BRAI_legacy, was analyzed in the positive analysis fitting direction relative to DMSO as the negative control and baseline of activity. Using a type of morphology reporter, gain-of-signal activity can be used to understand changes in developmentals as they relate to the whole embryo. To generalize the intended target to other relatable targets, this assay endpoint is annotated to the zebrafish development intended target family, where the subfamily is brain morphogenesis.
Zebrafish husbandry: Tropical 5D wild-type adult zebrafish were housed in at an approximate density of 1000 per 100 gallon tank at the Sinnhuber Aquatic Research Laboratory, Oregon State University, Corvallis, OR. Each tank was kept at standard laboratory conditions of 28C on a 14-h light/10-h dark photoperiod in fish water consisting of reverse osmosis water supplemented with a commercially available salt (Instant Ocean). Spawning funnels were placed into the tanks the night prior, and embryos were collected and staged. […] Ten microliters of each row of dilution plate 2 was added to 2 exposure plates. The final DMSO concentration used was 0.64% (vol/vol). Thirty-two embryos were also exposed to 5uM trimethyltin chloride (positive control). Plates were sealed to prevent evaporation and foil covered to reduce light exposure and kept in a 28C incubator. Embryos were statically exposed until 120 hpf. At 24 hpf, embryos were assessed for photomotor response using a custom photomotor response analysis tool (PRAT) and for developmental toxicity endpoints (MO24: mortality at 24 hpf, DP: developmental progression, SM: spontaneous movement, and NC: notochord distortion). At 120 hpf, locomotor activity was measured using Viewpoint Zebralab and assessed for 18 endpoints. Zebrafish acquisition and analysis program (ZAAP), a custom program designed to inventory, acquire, and manage zebrafish data, was used to collect developmental endpoints as either present or absent (i.e., binary responses were recorded). If mortality occurred for an embryo (at either 24 or 120 hpf), the non-mortality endpoints were not measured.
In the case of `CCOP(=O)(SC(C)CC)N1CCSC1=O` (stereo not given), the outcome was “inactive”.
With `CCOP(=S)(OCC)OC(Cl)C(Cl)(Cl)Cl` (stereo not given) the outcome was “inactive”.
With `C[N+]1(C)CCCCC1` the outcome was “inactive”.
For `CCc1cnc(C2=NC(C)(C(C)C)C(=O)N2)c(C(=O)O)c1` (stereo not given), the outcome was “inactive”.
In the case of `CCOP(=S)(OCC)Oc1ccc2c(C)c(Cl)c(=O)oc2c1`, the outcome was “inactive”.
For `CC(C)[C@H](C(=O)O[C@H](C#N)c1cccc(Oc2ccccc2)c1)c1ccc(Cl)cc1`, the AC50 was 4.07 µM (active).
In the case of `O=C(O)c1cc(Oc2ccc(C(F)(F)F)cc2Cl)ccc1[N+](=O)[O-]`, the outcome was “inactive”.
In the case of `CCNc1nc(Cl)nc(NC(C)(C)C#N)n1`, the outcome was “inactive”.
In the case of `CN(C)[C@@H]1C(=O)C(C(N)=O)=C(O)[C@@]2(O)C(=O)C3=C(O)c4c(O)cccc4[C@@](C)(O)[C@H]3[C@H](O)[C@@H]12`, the outcome was “inactive”.
With `CCCCN(CC)c1c([N+](=O)[O-])cc(C(F)(F)F)cc1[N+](=O)[O-]` the outcome was “inactive”.
With `FC(F)C(F)(F)OCC(Cn1cncn1)c1ccc(Cl)cc1Cl` (stereo not given) the AC50 was 13.7 µM (active).
With `CCc1cccc(CC)c1N(COC)C(=O)CCl` the outcome was “inactive”.
With `CCCCOC(=O)c1ccccc1C(=O)O` the outcome was “inactive”.
In the case of `CSc1nc(NC(C)C)nc(NC(C)C)n1`, the outcome was “inactive”.
With `CC(C)=CC1C(C(=O)OCN2C(=O)C3=C(CCCC3)C2=O)C1(C)C` (stereo not given) the outcome was “inactive”.
In the case of `CNC(=O)ON=C(SC)C(=O)N(C)C`, the outcome was “inactive”.
For `Cc1nn(-c2cc(NS(C)(=O)=O)c(Cl)cc2Cl)c(=O)n1C(F)F`, the outcome was “inactive”.
In the case of `CCOP(=O)(NC(C)C)Oc1ccc(SC)c(C)c1` (stereo not given), the AC50 was 61.8 µM (active).
With `CON=C(C(=O)OC)c1ccccc1CON=C(C)c1cccc(C(F)(F)F)c1` the AC50 was 6.64 µM (active).
For `C=C(C)[C@H]1Cc2c(ccc3c2O[C@@H]2COc4cc(OC)c(OC)cc4[C@@H]2C3=O)O1`, the outcome was “inactive”.
In the case of `COP(=O)(NC(C)=O)SC` (stereo not given), the outcome was “inactive”.
For `CC(C)N(C(=O)SCC(Cl)=C(Cl)Cl)C(C)C`, the outcome was “inactive”.
For `CN1COCN(Cc2cnc(Cl)s2)C1=N[N+](=O)[O-]`, the outcome was “inactive”.
In the case of `CCC(=NOC/C=C/Cl)C1=C(O)CC(C2CCOCC2)CC1=O` (stereo not given), the outcome was “inactive”.
For `CN(C)NC(=O)CCC(=O)O`, the outcome was “inactive”.
With `CCC(CC)Nc1c([N+](=O)[O-])cc(C)c(C)c1[N+](=O)[O-]` the outcome was “inactive”.
For `CC(=NC#N)N(C)Cc1ccc(Cl)nc1`, the outcome was “inactive”.
In the case of `S=C1NCCN1`, the outcome was “inactive”.
With `CCCCSP(=O)(SCCCC)SCCCC` the outcome was “inactive”.
In the case of `CCOP(=S)(OCC)Oc1ccc([N+](=O)[O-])cc1`, the outcome was “inactive”.
In the case of `CNc1cnn(-c2cccc(C(F)(F)F)c2)c(=O)c1Cl`, the outcome was “inactive”.
With `C#CCC1=C(C)C(OC(=O)C2C(C=C(C)C)C2(C)C)CC1=O` (stereo not given) the outcome was “inactive”.
In the case of `COc1cccc(C(=O)NN(C(=O)c2cc(C)cc(C)c2)C(C)(C)C)c1C`, the outcome was “inactive”.
For `CNC(=O)Oc1cccc2c1OC(C)(C)O2`, the outcome was “inactive”.
For `C[Si](Cn1cncn1)(c1ccc(F)cc1)c1ccc(F)cc1`, the AC50 was 47 µM (active).
In the case of `CCOC(=O)COc1cc(-c2nn(C)c(OC(F)F)c2Cl)c(F)cc1Cl`, the outcome was “inactive”.
For `O=c1ccc(=O)[nH][nH]1`, the outcome was “inactive”.
With `Nc1c(Cl)cc([N+](=O)[O-])cc1Cl` the AC50 was 46.3 µM (active).
For `COc1ccc(C(=CC(=O)N2CCOCC2)c2ccc(Cl)cc2)cc1OC`, the AC50 was 40.9 µM (active).
For `CN(C)C(=O)Nc1cccc(C(F)(F)F)c1`, the outcome was “inactive”.
